Screens (PubChem)
D1 agonist – human D1 receptor agonism. activation, % at 2 µM. actives 1% (n = 360,000). HEK293 T-REx D1 cells, calcium flux, agonist mode; further: 0% is about no effect
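Agonism was scored from calcium flux recorded over 180 s (1 read/s) after pintool compound addition, following a 10-cycle baseline. Cells were inducible force-coupled HEK293 TREx D1, plated overnight at 30 C and loaded with no-wash calcium dye.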
D1 antag – blocks dopamine activation of the human D1 receptor | actives 3.2% (n = 360,000) | AID 504652 | HEK293 TREx D1 cells, calcium flux, dopamine EC80; stronger effect = lower value | P21728 | activity change, negative = inhibition, % at 10 µM; in the data active means activity change below about -30%; further: on the % scale 0 is the no-effect control and ±100 the full control effect
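Cells carrying a force-coupled, tetracycline-inducible human D1 receptor report calcium flux. Each well gets a 10 s baseline, compound with 180 s monitoring, then an EC80 dopamine stimulus with a second 180 s kinetic read.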
TRHR enhancer-1 – allosterically enhances the human TRH receptor | P34981 | actives 0.66% (n = 360,000) | TRHR cells, fluo-8 calcium fluorescence, EC20 TRH enhancement | enhancement, % at 2 µM | AID 493056; in the data active means enhancement above about 30%; further: 0% is about no effect
Target sequence (P34981 whole entry, looked up): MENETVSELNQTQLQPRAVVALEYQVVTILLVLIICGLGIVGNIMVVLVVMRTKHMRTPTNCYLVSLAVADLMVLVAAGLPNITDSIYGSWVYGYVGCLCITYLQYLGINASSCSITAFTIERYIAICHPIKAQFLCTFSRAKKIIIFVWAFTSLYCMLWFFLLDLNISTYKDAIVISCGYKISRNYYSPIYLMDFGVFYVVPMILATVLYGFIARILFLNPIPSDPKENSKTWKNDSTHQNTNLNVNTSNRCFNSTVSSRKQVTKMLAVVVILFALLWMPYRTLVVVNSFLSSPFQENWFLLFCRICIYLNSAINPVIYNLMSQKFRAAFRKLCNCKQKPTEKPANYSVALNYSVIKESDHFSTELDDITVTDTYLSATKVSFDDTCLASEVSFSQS
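Enhancer read-out: after compound pinning and an initial kinetic agonist-mode read, an EC20 of TRH (10 nM final) was injected and fluo-8 calcium signal (Ex 480/Em 530) followed at 1 s/cycle for 100 cycles in TRHR-expressing cells.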
TRHR agonist-1 – agonists of human TRH receptor; P34981; TRHR cells, calcium flux fluo-8, FDSS agonist mode; activation, % at 2 µM; actives 0.18% (n = 360,000); AID 493084; further: 0% is about no effect
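Read-out: compound-evoked intracellular calcium rise in TRHR cells, fluo-8 dye, kinetic FDSS fluorescence at 1 s/cycle following a 10-cycle baseline. Cells cultured overnight before dye loading (30 min–1.5 h, RT).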
D1 potentiator – human D1 dopamine receptor positive modulation. potentiation, % at 10 µM. AID 504651. actives 0.036% (n = 360,000). HEK293 TREx D1 cells, calcium flux, dopamine EC20 potentiation; in the data active means potentiation above about 30%; further: 0% is about no effect
TRHR enhancer-2 – confirmation of human TRH receptor allosteric enhancers. shares compounds with TRHR enhancer-1. TRH receptor cell assay, enhancer confirmation qHTS. activity change, negative = inhibition, % at 46.1 µM. 970 tested, under 10 active. AID 493076; active means well fitted curve in the direction sought with a large enough effect; inconclusive means small, poorly fitted or top-dose-only effect, or another doubt; inactive means no such curve, though single readings can be large; an effect the other way counts as inactive or inconclusive;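 further: compound effect scored on response to added TRH at EC20 of 10 nM; 0% is about no effect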
TRHR agonist-2 – human TRH receptor agonism confirmation. AID 493078. actives 8% (n = 970). shares compounds with TRHR enhancer-1. TRHR-expressing cells, agonist activation read-out. Potency, µM (highest dose often 46.1 µM), for inactives: top-dose activation, hits mostly activators; active means well fitted curve in the direction sought with a large enough effect; inconclusive means small, poorly fitted or top-dose-only effect, or another doubt; inactive means no such curve, though single readings can be large; an effect the other way counts as inactive or inconclusive; further: potency means the concentration at half of the fitted maximal effect; 0% is about no effect; nearly all actives have a fitted effect of over 75% in size
Starred values were filed as active, the others as inactive; ? = inconclusive; · = no result given. Sampled rows, rich in hits. Any-hit rate of the full collection: about 4.6%. Unless noted, no stated cut-off is given here; in the data, active means activation above about 30%; inactive means the rest.

SMILES | D1 agonist | D1 antag | TRHR enhancer-1 | TRHR agonist-1 | D1 potentiator | TRHR enhancer-2 | TRHR agonist-2
CCC(C)Sc1ccc([C@H]2N[C@@](Cc3ccccc3)(C(=O)OC)[C@H]3C(=O)N(C)C(=O)[C@@H]23)cc1 (stereo partly specified) | 13 | -14 | 2 | -1 | -4 | · | ·
CC(/C=C/c1ccc(Cl)o1)=C\C(=O)O | 2 | -15 | -12 | 0 | 2 | · | ·
COc1ccc(/C=C2\CC/C(=C\c3ccc(OC)cc3OC)C2=O)c(OC)c1 | 54* | 10 | -5 | 34* | -1 | 0 | 23µM*
O=C(NC(=S)Nc1ccccc1Br)c1ccc2c(c1)OCO2 | 8 | 25 | 0 | 0 | -2 | · | ·
CC(=O)c1ccc(N2CCN(C(=O)c3cccs3)CC2)c(F)c1 | 6 | 19 | -1 | 27 | -5 | -2 | -1%
c1ccc(-c2nc(NCCCN3CCOCC3)c3ccccc3n2)cc1 | 4 | 8 | -2 | 0 | -9 | · | ·
Cc1ccc(C)c(OCCC(=O)OCC(=O)N2CCN(S(=O)(=O)c3ccc(Cl)cc3)CC2)c1 | 6 | -16 | 8 | -1 | 3 | · | ·
Cc1ccc(S(=O)(=O)N2CCCC2C(=O)n2nc(C)cc2C)cc1 (stereo unspecified) | 4 | -8 | -1 | 1 | -3 | · | ·
COc1ccc(C)cc1NC(=O)NCCC1=CCCCC1 | 1 | 2 | 43* | -1 | 4 | -1 | 2%
CCC(C(=O)NCc1cccnc1)c1ccccc1 (stereo unspecified) | 1 | 13 | 42* | 0 | -5 | -2 | -1%
COc1ccc(NC(=O)CN(C)C(=O)CNC(=O)c2sc3ccccc3c2Cl)cc1 | 1 | -1 | 45* | 0 | -9 | 1 | 1%
CCOC(=O)Cc1csc(SCC(=O)NC2CCCC2)n1 | 2 | -12 | 52* | 0 | -8 | -5 | 0%
Nc1nc(CSc2ccc(Cl)cc2)nc(N2CCCCC2)n1 | 3 | 0 | 2 | 0 | 3 | · | ·
Cc1ccc(S(=O)(=O)NCc2ccc(C(=O)NC3CCCCC3)cc2)cc1 | 3 | 4 | 77* | 0 | 11 | -6 | 0%
CCSc1nnc(NC(=O)C2C3CCC(C3)C2C(=O)O)s1 (stereo unspecified) | 1 | -3 | 9 | 0 | 8 | · | ·
Oc1ccc(Cl)cc1N=Cc1sc2ccccc2c1Cl | 0 | 3 | -1 | 1 | -4 | · | ·
Cc1ccccc1NC(=O)Nc1ccc2c(c1)OCO2 | 2 | -20 | -2 | 1 | -7 | · | ·
COc1ccc(CCNC(=O)CCCc2ccccc2)cc1 | 1 | 0 | -4 | 0 | -14 | · | ·
CCOc1ccccc1N(C)C(=O)c1nn(-c2ccc(C)cc2)c(=O)c2c1c1ccccc1n2C | -2 | 5 | 1 | 1 | 1 | · | ·
CCOc1ccc(CNC(=O)C2CCN(c3nn4c(=O)cc(C)nc4s3)CC2)cc1 | 2 | 0 | 5 | 0 | 0 | · | ·
O=S(=O)(Nc1ccc(OC(F)(F)F)cc1)c1ccc(N2CCCCS2(=O)=O)cc1 | 29 | -19 | 10 | 2 | 1 | · | ·
CCC(C)NS(=O)(=O)c1ccc(NC(=O)c2ccc([N+](=O)[O-])cc2Cl)cc1 (stereo unspecified) | 4 | -31* | -6 | 1 | -4 | · | ·
CCOC(=O)Cc1nnc(NC(=O)COc2ccc(C)cc2)s1 | 17 | -18 | 41* | 1 | -4 | ? | 2%
OCCOCCNc1ncnc2c1cnn2-c1ccccc1 | 0 | -45* | 23 | 0 | -9 | · | ·
COCCn1c(SCC(=O)N2CC(=O)Nc3ccccc32)nc2ccccc21 | 0 | -8 | 7 | 45* | 6 | -6 | -1%
SMILES | D1 agonist | D1 antag | TRHR enhancer-1 | TRHR agonist-1 | D1 potentiator | TRHR enhancer-2 | TRHR agonist-2
O=C(NC1CC1)c1sc2ccccc2c1Cl | 1 | -2 | -1 | -1 | -4 | · | ·
COC(=O)c1cccc(NC(=O)CN2CCc3ccccc3C2)c1 | 3 | -9 | 71* | 0 | 0 | -4 | 6%
O=C(CSc1nnc2ccc3ccccc3n12)N1CCOCC1 | 3 | 0 | -2 | 0 | 3 | · | ·
CCCSCCCNC(=O)Cn1cc2c(n1)CCC(C)C2 (stereo unspecified) | 0 | -2 | -1 | -1 | -1 | · | ·
C/C(=C\COc1cc(=O)[nH]c2ccccc12)CCC(O)C(C)(C)O (stereo unspecified) | -1 | 4 | 32* | 0 | 0 | · | ·
Cc1cccc(N2CCN(S(=O)(=O)c3ccc4c(c3)NC(=O)C(C)S4)CC2)c1C (stereo unspecified) | 5 | 16 | 0 | 0 | 1 | · | ·
COc1cccc(NC(=O)c2ccc(NC(C)=O)cc2)c1 | 1 | 11 | -5 | 1 | -2 | · | ·
C=CCc1cc(C=O)cc(OCC)c1OCc1ccc(Cl)cc1 | 6 | 10 | 45* | 0 | 2 | -3 | 1%
CC(C)Nc1ncnc2c1cnn2-c1ccc(Cl)cc1 | 0 | -21 | 55* | 2 | -8 | -6 | 1%
N#C/C(=C/c1ccco1)C(N)=S | 11 | -5 | -5 | -1 | 6 | · | ·
Cc1ccc(S(=O)(=O)N(CC(=O)Nc2ccc3c(c2)OCO3)c2cc(Cl)cc(Cl)c2)cc1 | 8 | -2 | 17 | 0 | -2 | · | ·
O=c1c(S(=O)(=O)c2ccccc2)cn(Cc2ccc(F)cc2)c2cc(N3CCCC3)c(F)cc12 | -2 | 9 | 77* | 0 | -4 | -8 | -1%
CC(C)C[C@H](NC(=O)OC(C)(C)C)C(=O)N/N=C/c1ccc2nccnc2c1 | 1 | -13 | 53* | 0 | -12 | -5 | 1%
CC(=O)n1cc([C@@H]2C=C(C(=O)N3CCN(Cc4ccccc4)CC3)O[C@H](OCc3ccc(CO)cc3)C2)c2ccccc21 | -5 | 4 | 1 | 0 | -5 | · | ·
COc1ccc(CNCC(O)COc2ccc(C)cc2[N+](=O)[O-])cc1 (stereo unspecified) | 22 | -10 | 2 | 34* | -14 | 4 | 2%
O=C(c1ccc2nccnc2c1)N1CCN(c2cccc(C(F)(F)F)c2)CC1 | -1 | 20 | 31* | 0 | 1 | · | ·
CSc1ccccc1C(=O)NC1CCCN(c2ccc(C(F)(F)F)cn2)C1 (stereo unspecified) | 2 | -20 | -1 | 0 | -7 | · | ·
O=C(CSc1n[nH]c(-c2cc(Cl)ccc2Cl)n1)NCCN1C(=O)CSC1=O | 3 | -6 | -3 | 0 | -4 | · | ·
